# Screening results: PubChem, National Center for Advancing Translational Sciences (NCATS)
# USP2a block = inhibitors of human ubiquitin-specific protease USP2a. O75604. USP2 core, Ub-CHOP2 coupled fluorogenic reporter, 485/531. Potency, µM (series often up to 38.3 µM), hits mostly inhibitors. 0.01% of 330,000 active. AID 463254
#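 Deubiquitinase activity read as fluorescence (485/531 nm) after Ub-CHOP2 cleavage activates the enterokinase reporter on its substrate; USP2 core 10nM, Ub-CHOP2 and substrate 25nM each, 30min compound preincubation then 60min RT; data normalized to NEM, curves fitted.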
# ALOX12 inh = inhibitors of human 12S-lipoxygenase ALOX12; Potency, µM (top dose mostly 108 µM), hits mostly inhibitors; 1.1% of 580,000 active; P18054; purified 12hLO, xylenol orange hydroperoxide absorbance; AID 1671190
#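 Purified human 12hLO (150 nM final) in 25 mM Hepes, 0.01% Triton X-100, pH 7.0 was preincubated 15 min at room temperature with compound. Then 40 uM arachidonic acid was added, 30 min. Hydroperoxide was read by Fe-XO absorbance ratio 573/405 nm.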
# Eya2 phos inh = blocks the phosphatase activity of human Eya2; AID 488837; 0.006% of 330,000 active; recombinant Eya2, OMFP fluorescence dephosphorylation (OMFP is methylfluorescein phosphate); O00167; Potency, µM (highest dose often 76.9 µM), actives largely listed as inhibitors
#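 Eya2 (0.2 uM) preincubated 10 min at ambient with compound, then OMFP substrate added at 50 uM; 10 min reaction in 50 mM HEPES pH 7.5, 50 mM NaCl, 5 uM MgCl2, 0.05% BSA, 1 mM DTT. Fluorescence read at Ex 485/Em 525 nm.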
# PTAP TSG101 blk = blocks PTAP/TSG101 interaction to inhibit HIV-1 budding; Fluorescence polarization, FITC-PTAP peptide / Tsg101 binding; Potency, µM (titrated, usually from 115 µM), hits mostly inhibitors; 340,000 tested, under 10 active; active = well fitted inhibition curve with a large enough effect in the main read-out, with a control signal flat, not every such curve was filed as active; inconclusive = small, poorly fitted or top-dose-only effect, or effect the other way, or a change in a side signal; inactive = no such curve, though single readings can be large or run the other way
# Target sequence (Q99816 whole entry, looked up): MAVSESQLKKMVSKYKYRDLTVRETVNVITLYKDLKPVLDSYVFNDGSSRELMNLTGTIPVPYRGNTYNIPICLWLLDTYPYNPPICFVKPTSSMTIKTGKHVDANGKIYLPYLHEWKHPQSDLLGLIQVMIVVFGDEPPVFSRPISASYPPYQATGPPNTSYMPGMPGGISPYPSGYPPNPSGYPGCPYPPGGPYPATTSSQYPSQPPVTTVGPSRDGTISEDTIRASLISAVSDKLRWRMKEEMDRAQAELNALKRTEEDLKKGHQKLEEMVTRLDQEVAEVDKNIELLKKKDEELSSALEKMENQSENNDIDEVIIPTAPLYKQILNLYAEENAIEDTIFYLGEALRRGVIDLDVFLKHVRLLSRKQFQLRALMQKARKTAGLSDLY
#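 FP read-out: FITC-PTAP peptide, 50 nM final, binding Tsg101 binding domain, 10 uM final; 20 min, r.t.; 10 mM HEPES pH 7.5, 0.15 M NaCl, 0.01% Tween 20, 3 mM EDTA, 0.1 mM TCEP.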
# A number is an active result; . = inactive; ? = inconclusive; / = not tested or not shown; ! = a repeat was not active; [ ] = another dose, or the depositor's remark. Only some compounds are listed: those with a hit (about 1.1% of all), similar ones and a draw of the others. Unless noted, calls come from the whole dose curve; as a rule, active = well fitted curve in the direction sought with a large enough effect; inconclusive = small, poorly fitted or top-dose-only effect, or another doubt; inactive = no such curve, though single readings can be large; an effect the other way counts as inactive or inconclusive.
SMILES,USP2a block,ALOX12 inh,Eya2 phos inh,PTAP TSG101 blk
Oc1ccc(-c2csc(-c3ccccc3)n2)cc1O,.,7.1µM,.,.
CC1=C(C(=O)OC(C)C)C(c2ccc(Cl)cc2)N2C(CC(=O)N3CCCC3)=CSC2=N1 (stereo unspecified),/,.,/,/
CCCSC1=N/C(=C\c2ccc([N+](=O)[O-])o2)C(=O)S1,.,39.8µM,.,.
O=C(Nc1ccccc1)Nc1cccc2nsnc12,.,40µM,.,.
Cc1cc(NC(=O)CSc2ccc3nnc(-c4cccc(F)c4)n3n2)no1,.,45µM,.,.
CCC(=O)Nc1ccc(-c2nc3cc(Cl)ccc3o2)cc1,/,.,/,/
Cc1ccc2cccc(NC(=O)c3ccc(-c4ccc(Br)cc4)o3)c2n1,/,.,/,/
COc1cccc(CC(=O)N2CCC3(CC2)NC(=O)N(c2cccc(F)c2)N3)c1,/,5µM,/,/
CN(Cc1ccc(F)cc1F)C(=O)c1cc(Br)ccc1O,/,10µM,/,/
CCCCCCCCCCCC(=O)OCC,/,.,/,/
COc1ccc(CCC(=O)N2CCC3(CC2)NC(=O)N(c2cccc(F)c2)N3)cc1,/,5µM,/,/
O=C(NC(=S)NNC(=O)c1ccco1)c1ccc(Br)cc1,.,28.2µM,.,.
N=C1/C(=C\c2ccc(-c3cccc(Cl)c3)o2)C(=O)N=C2SC=C(c3ccccc3)N12,?,35.5µM,.,.
CN(C(=O)CCc1ccsc1)C1CCCN(CCc2ccccc2)C1 (stereo unspecified),/,.,/,/
COc1cccc(NC(=S)N(Cc2ccc(Cl)cc2)Cc2ccc(C(=O)O)cc2)c1,.,40µM,.,.
CCCCc1ccc2[nH]c(C(=O)OCC)cc2c1,/,.,/,/
O=C(COC(=O)c1cn(-c2ccccc2)nc1-c1ccccc1)Nc1ncc(Cl)cc1Cl,.,25.1µM,?,.
Cc1ccc(NC(=O)c2ccc3c(c2)N(C)C2CCCCCN2C3=O)cc1C (stereo unspecified),/,.,/,/
Cn1c(CN2CCOC[C@H]2c2ncc(-c3ccc(Cl)cc3)[nH]2)nc2ccccc21,/,35.5µM,/,/
O=C1C=CC(=O)N1CCCCCCCCCCN1C(=O)C=CC1=O,/,2µM,/,.
CCc1ccccc1NC(=O)C1CCCC1,/,.,/,.
O=C(/C=C/c1cccs1)Nc1scc(-c2ccccc2)c1C(=O)O,.,44.7µM,.,.
O=C(Nc1ccccc1N1CCCC1)c1cccc(-c2cc3ccccc3oc2=O)c1,.,.,.,.
CCN(CC(=O)Nc1c(F)cccc1F)C(=O)/C=C/c1ccc2ccccc2n1,.,31.6µM,.,.
Oc1ccc(C2SCCS2)cc1,/,.,/,/
SMILES,USP2a block,ALOX12 inh,Eya2 phos inh,PTAP TSG101 blk
CN(Cc1ncc[nH]1)c1ccc(-c2nc(CCCc3ccccc3)no2)cn1,/,.,/,/
O=C(C1CCC1)N1CCCC(n2cc(-c3nc(-c4ccccc4)no3)nn2)C1 (stereo unspecified),/,.,/,/
CCOC(=O)c1nsnc1NCCSC(=N)N,.,45µM,.,.
CCOc1ccc(/C=C2\SC(=S)N(C(C(=O)O)c3ccccc3)C2=O)cc1OC (stereo unspecified),.,15.8µM,.,.
Cc1ccc(NC2Nc3cc(C)nn3S2)c(C)c1 (stereo unspecified),.,39.8µM,.,.
COc1ccc(-c2cc(C(=O)NC3CC3)c3c(C4CCCNC4)noc3n2)cc1 (stereo unspecified),/,.[6.33 µM],/,/
O=C(COC(=O)CNC(=O)c1ccccc1F)Nc1ncc(Cl)cc1Cl,.,39.8µM,.,.
CCOc1cc(C(=O)OCC(N)=O)cc(OCC)c1OCC,/,.,/,/
O=C1NC(=Nc2ccc3ccccc3c2)S/C1=C/c1ccco1,?,31.6µM,.,.
O=C(NC(=S)Nc1ccc(N2CCCCC2)c(Cl)c1)c1ccc2c(c1)OCCO2,.,22.4µM,.,.
CCSC1=N/C(=C\c2ccc(-c3ccccc3[N+](=O)[O-])o2)C(=O)S1,.,?,.,.
CSC1=N/C(=C\c2ccc(I)o2)C(=O)S1,/,5.62µM,/,/
CC1=C[C@@H](CN2CCC(O)CC2)[C@H](C(C)C)C[C@H]1Cc1nnc(-c2ccc(N(C)C)cc2)o1,/,.,/,/
Cc1cc(Nc2cc(C)on2)n2ncnc2n1,.,1.26µM,.,.
COC(=O)CN1C(=O)S/C(=C/c2ccc(N3CCCCC3)o2)C1=O,?,45µM,?,?
COc1cccc(C(=O)/C(C#N)=C\c2ccccc2C(F)(F)F)c1,/,40µM,/,/
Cc1cc(-c2ccccc2)nc(SCC(=O)c2ccc3c(c2)OCCCO3)n1,/,.,/,/
Cc1ccc(CN(C(=O)CCCc2cccs2)C2CC2)cc1,/,8.9µM,/,/
COc1ccc(C2CC(c3ccc4ccccc4c3)=NN2C(=O)CNC2CCCCC2)cc1 (stereo unspecified),.,44.7µM,.,.
O=C(NCc1ccco1)c1cc2cc(Br)ccc2[nH]1,/,31.6µM,/,/
Cc1ccc2oc(C(=O)N(Cc3ccc(F)cc3)C3CCS(=O)(=O)C3)cc(=O)c2c1 (stereo unspecified),/,.,/,/
CC(=NNC(=S)Nc1cccc(Cl)c1)c1ccccn1,/,?,/,.
CO/N=C(\C(=O)O)c1cn2ccsc2n1,/,2.2µM,/,/
O=S(=O)(c1ccc(F)cc1)N1CCC(c2nc3ccccc3[nH]2)CC1,.,.,.,.
CCC(NC(=O)C1CC1)c1ccc(C)cc1 (stereo unspecified),/,5.01µM,/,/
SMILES,USP2a block,ALOX12 inh,Eya2 phos inh,PTAP TSG101 blk
CCCSc1ccc(C(=O)CCN(C)C)cc1,/,32µM,/,/
O=C(Cc1cccc(F)c1)N1CCC2(CC1)NC(=O)N(Cc1ccccc1Cl)C2=O,/,.,/,/
COc1ccc(Cl)cc1NC(=O)/C(C#N)=C/c1coc2ccc(C)cc2c1=O,/,.,/,/
Nc1c(C(=O)c2ccc(Cl)cc2)sc2nc3c(cc12)CCC3,.,.,.,.
Cc1ccc(NC(=O)/C(C#N)=N/Nc2ccc(C(=O)O)cc2)c(C)c1,.,.,.,.
Cc1cc(Cl)ccc1OCC(=O)NCc1ccc(-c2nc3ncccc3o2)cc1,/,.,/,/
COc1ccc(S(=O)(=O)N2CCC3(CC2)CC(N2CCOCC2)CCO3)cc1 (stereo unspecified),/,.,/,/
Cc1nc(CN2C(=O)OC3(CCN(C(=O)c4ccnn4C)CC3)C2(C)c2ccccc2)cs1 (stereo unspecified),/,.,/,/
CCCn1nc(S(=O)(=O)N2CCCCC2)c(C(=O)OCC)c1C,/,6.3µM,/,/
NNc1nc2c(F)cc(F)cc2s1,.,39.8µM,.,.
O=[S+]([O-])(Nc1ccccc1)c1ccc2c(c1)OCCN(Cc1ccc(F)cc1)C2,/,.,/,/
O=C(Nc1cccc(OCc2ccncc2)c1)c1ccc[n+]([O-])c1,/,.,/,/
COc1ccc(/C=C(/C#N)C(=O)c2c(Cl)cccc2Cl)cc1,/,6.3µM,/,/
CC(O)(c1ccc(F)c(F)c1)c1nc(/C=C/c2ccc(C(F)(F)F)cc2)cs1 (stereo unspecified),/,35.5µM,/,/
CCOC(=O)c1[nH]c(C)c(/C(Br)=C/Br)c1C,/,6.31µM,/,/
N=C1/C(=C\c2coc3ccccc3c2=O)C(=O)N=C2SC=CN12,?,20µM,.,?
Cc1sc(NC(=O)/C=C/c2cccs2)c(C#N)c1C,/,7.94µM,/,/
